From the supplement of paper PMC6555819

Columns and labels:
Test in all cases: PBM binding z-score (relative to random genomic background probes); higher = stronger binding; sequences stand for … in GC…GCGATTGACAGCGTAGAATGAAGG
[1] = test system: FXR:RXRa (NR concentration 270 nM, RXRa partner concentration 90 nM)
In short: (§1)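 Regression normalization was applied to scanned fluorescence from custom Agilent 4×180K protein-binding microarrays. Before scanning, arrays were incubated 1 h with ligand-free nuclear receptor dimers, and binding was detected with antibodies against each partner (one per run). Binding z-scores use the random background probes as reference.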

[2] = test system: LXRa:RXRa (NR concentration 270 nM, RXRa partner concentration 90 nM)
In short: as §1

[3] = test system: LXRa homodimer (NR concentration 270 nM)
In short: as §1

[4] = test system: LXRb:RXRa (NR concentration 270 nM, RXRa partner concentration 90 nM)
In short: as §1

[5] = test system: LXRb homodimer (NR concentration 270 nM)
In short: as §1

[6] = test system: PPARa:RXRa (NR concentration 270 nM, RXRa partner concentration 90 nM)
In short: as §1

[7] = test system: PPARg:RXRa (NR concentration 180 nM, RXRa partner concentration 90 nM)
In short: as §1

[8] = test system: PPARg:RXRa 270nM:90nM, anti-RXR (NR concentration 270 nM, RXRa partner concentration 90 nM)
In short: as §1

[9] = test system: PPARg:RXRa 30nM:10nM, anti-RXR (NR concentration 30 nM, RXRa partner concentration 10 nM)
In short: as §1

[10] = test system: PPARg:RXRa 90nM:30nM, anti-RXR (NR concentration 90 nM, RXRa partner concentration 30 nM)
In short: as §1

[11] = test system: PPARg:RXRa DBDmut IVT, anti-RXR (DBD mutation: RXRa K156A/R161A, NR concentration 270 nM, RXRa partner concentration 90 nM)
In short: as §1

[12] = test system: PPARg:RXRa IVT, anti-PPARg (NR concentration 270 nM, RXRa partner concentration 90 nM)
In short: as §1

[13] = test system: PPARg DBDmut:RXRa IVT, anti-PPARg (DBD mutation: PPARg1 K132A/R137A, NR concentration 270 nM, RXRa partner concentration 90 nM)
In short: as §1

[14] = test system: PPARg DBDmut IVT, anti-PPARg (DBD mutation: PPARg1 K132A/R137A, NR concentration 270 nM)
In short: as §1

[15] = test system: PPARg homodimer (NR concentration 180 nM)
In short: as §1

[16] = test system: PXR:RXRa (NR concentration 270 nM, RXRa partner concentration 90 nM)
In short: as §1

[17] = test system: PXR homodimer (NR concentration 270 nM)
In short: as §1

[18] = test system: RARa:RXR (NR concentration 270 nM, RXRa partner concentration 90 nM)
In short: as §1

[19] = test system: RARa homodimer (NR concentration 270 nM)
In short: as §1

[20] = test system: RARb:RXRa (NR concentration 270 nM, RXRa partner concentration 90 nM)
In short: as §1

Sequence | PBM binding z-score [1] | PBM binding z-score [2] | PBM binding z-score [3] | PBM binding z-score [4] | PBM binding z-score [5] | PBM binding z-score [6] | PBM binding z-score [7] | PBM binding z-score [8] | PBM binding z-score [9] | PBM binding z-score [10] | PBM binding z-score [11] | PBM binding z-score [12] | PBM binding z-score [13] | PBM binding z-score [14] | PBM binding z-score [15] | PBM binding z-score [16] | PBM binding z-score [17] | PBM binding z-score [18] | PBM binding z-score [19] | PBM binding z-score [20]
GGAACGCGGGCATTCGAGTTGATAGCATGGCGAT | -0.388 | -0.465 | -0.588 | -1.04 | -1.3 | -1.13 | -0.044 | -0.711 | -0.908 | -0.624 | -0.393 | -0.666 | -1.41 | -1.44 | -1.1 | -0.103 | -0.449 | -0.652 | -1.13 | -0.209
TCATATAGGTGATACAGGTGAAAGTCGGCATCTA | 0.938 | 1.04 | 0.153 | 0.984 | -0.0198 | 2.33 | 1.96 | 2.94 | 3.85 | 3.55 | 4.78 | 4.31 | 1.81 | 1.2 | 1.4 | 0.783 | 0.342 | 0.978 | 1.22 | 0.996
GATACAGGGTCAGCTAGAGGCCAGAGTATGGAAA | 4.81 | 2.75 | -0.32 | 2.6 | -0.659 | 4.53 | 3.81 | 3.35 | 0.742 | 2.06 | 1.03 | 2.29 | 0.139 | 0.0351 | 3.5 | 3.49 | -0.262 | 4.85 | 0.574 | 4.22
TCATATAGGTAAATGGTGAAAGTCGGTGTGGTAA | 0.818 | 1.03 | 0.217 | 0.846 | -0.047 | 1.6 | 1.54 | 3.44 | 4.15 | 3.96 | 3.92 | 2.4 | 0.569 | 0.625 | 1.49 | 0.445 | 0.609 | 0.554 | 1.52 | 0.243
ATCTCTAGGTGACCAAGTTCAGTGAATGCCGAAC | 0.185 | 0.357 | 0.0777 | 0.467 | 0.278 | 1.9 | 1.99 | 1.7 | 0.308 | 1.05 | 5.31 | 4.76 | 1.66 | 1.14 | 0.611 | 2.17 | 1.7 | 0.763 | -0.118 | 1.7
TCTGCTAGGTCAGTTGGTCAGCAAACGAGCTGCC | 0.988 | 0.432 | -0.424 | 0.394 | 0.405 | 1.36 | 0.418 | 1.65 | 1.19 | 1.41 | 2.75 | 2.88 | 0.288 | 0.656 | 0.233 | 0.285 | -0.998 | 0.565 | -1.22 | 3.25
ATCGAAAGGTTGAGGTGAGTATAGAGAAAGGGAA | 0.898 | 0.95 | -0.00942 | 0.744 | 0.158 | 1.86 | 0.625 | 0.616 | 0.531 | 0.337 | -0.0233 | 1.04 | 1.15 | 1.07 | 0.793 | 0.751 | 0.241 | 1.37 | 0.673 | 1.79
GCTGCTAGGTCAGGCTGGTCAGCTAACGGGTACG | 0.826 | 0.306 | -0.725 | -0.222 | -1.11 | 1.3 | 0.457 | 0.956 | -0.364 | -0.0747 | 3.75 | 2.35 | -1.05 | -1.02 | -0.17 | -0.0298 | -0.747 | 0.0805 | -0.715 | 3.35
AGTCAAAATTCATCTAGGTAACGTAAGATATGCT | -0.194 | -0.373 | -0.0496 | -0.0959 | -0.222 | 0.0588 | 1.19 | 0.183 | 0.359 | 0.0171 | 0.746 | 2.03 | 1.05 | 0.853 | 0.212 | -0.186 | 0.107 | 0.122 | 0.616 | 0.168
GCTTACGGGTCAAAGGTTATAGCATGAATAGAAT | 7.45 | 5.9 | 0.64 | 6.1 | 0.563 | 6.96 | 11.1 | 9.42 | 9.01 | 9.91 | 4.91 | 5.87 | 1.16 | 0.991 | 2.12 | 6.26 | 0.29 | 8.55 | 0.989 | 4.79
CGTCCAAGGTCAATGCTAGGTCCGTGAAAGCATT | 6.89 | 4.45 | 0.519 | 3.53 | 0.496 | 4.84 | 3.19 | 3.97 | 0.655 | 2.86 | 2.99 | 3.02 | 0.341 | -0.534 | 3.68 | 3.8 | 0.579 | 4.21 | 1.32 | 4.91
TGAGACAGGTGAAGGTAACTCAGGTACGCAGTCG | -0.213 | 1.11 | -0.351 | 0.233 | -0.678 | 0.549 | 0.639 | 0.251 | 0.211 | -0.17 | -0.0775 | 0.991 | 0.178 | -0.801 | 0.0963 | -0.189 | -0.538 | 0.124 | -0.0291 | 0.697
ATCGTAAGGTCGACGAGGTGAGTATACACCGTTT | 3.07 | 1.79 | -0.0992 | 1.66 | 0.155 | 3.03 | 1.36 | 1.25 | 0.685 | 0.918 | 0.226 | 1.61 | 0.856 | 0.0648 | 0.926 | 2.17 | 0.476 | 2.39 | 0.139 | 3.08
ATCTCAAGGTAAAGATAGTTCAGTGAATGCAAAT | 0.707 | 5.22 | 0.562 | 1.38 | 0.331 | 0.546 | 0.372 | 0.508 | 0.448 | 0.296 | 0.21 | 0.461 | 0.586 | 1.27 | 0.584 | 2 | 1.05 | 0.797 | 0.976 | 1.16
ACTAGTTGGTCAGCTGAGGTCGCACACAATTCGG | 1.01 | 0.732 | 0.139 | 1.1 | 0.147 | 1.49 | 0.497 | 0.445 | -0.204 | 0.316 | 1.03 | 1.57 | 0.582 | 0.333 | 0.559 | 3.02 | 0.134 | 1.79 | -0.0842 | 1.91
